GRIN3A LBD mod = binders of NR3A ligand-binding domain, primary screen, biophysical, differential scanning fluorimetry, uHTS. Glutamate receptor ionotropic, NMDA 3A (GRIN3A) ligand-binding domain. NR3A LBD differential scanning fluorimetry, Tm shift; 0% = protein alone, 100% = glycine-bound protein. Tm shift relative to glycine control, % at 25 µM. 340,000 tested, 2.5% active. AID 1259313, 2017;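 active = melting temperature shift of at least 10% of the positive control shift, at one fixed dose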
dFosB activator = activators of delta FosB homodimer, primary screen, biochemical, fluorescence polarization, TAMRA-CDK5 oligo, single point; Protein FosB (Mus musculus), P13346; purified delta FosB; percent of positive-control signal above neutral wells; activation, % at 25 µM; 340,000 tested, 0.99% active; AID 493131, 2011;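 active = mean activation above about 17%, with every replicate also reaching it, limit read from the data, passing the limit was not always enough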
TPT1 inhibitor = Candida albicans TPT1 enzyme inhibitors, primary screen, biochemical, fluorescence polarization; tRNA 2'-phosphotransferase TPT1 (Candida albicans SC5314); inhibition, % at 5 µM; 300,000 tested, 0.81% active; recombinant caTPT1, FP RNA substrate dephosphorylation;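 active = inhibition above the mean of all tested compounds plus 3 SD, set per screening campaign, cut at about 24% in these data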;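 also: plate controls were DMSO alone for no effect and ferristatin control at 100 nM for full effect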
ZTA DNA inh = ZTA (EBV) inhibition in EBNA-1 counter-screen. 320,000 tested, 0.15% active. AID 2234. P03206. inhibition, % at 11 µM. ZTA-DNA binding, fluorescence polarization; in the data active = inhibition above about 33%
EBNA-1 inhibitor = EBNA-1 DNA-binding inhibitors, primary screen, biochemical, fluorescence polarization | inhibition, % at 14.8 µM | 300,000 tested, 0.34% active | AID 1950, 2009; in the data active = inhibition above about 28%
Rpn11 inh = Rpn11 (PSMD14) deubiquitinase inhibitors, primary screen, biochemical, fluorescence polarization, uHTS. human 26S proteasome, Ub4-pepOG fluorescence polarization; 20S core pre-blocked with epoxomicin. inhibition, % at 20 µM. 360,000 tested, 0.59% active. AID 588493, 2011;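 active = inhibition at 20 µM, scaled to each plate's controls, above about 33%, limit read from the data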
Target sequence (O00487 whole entry, looked up): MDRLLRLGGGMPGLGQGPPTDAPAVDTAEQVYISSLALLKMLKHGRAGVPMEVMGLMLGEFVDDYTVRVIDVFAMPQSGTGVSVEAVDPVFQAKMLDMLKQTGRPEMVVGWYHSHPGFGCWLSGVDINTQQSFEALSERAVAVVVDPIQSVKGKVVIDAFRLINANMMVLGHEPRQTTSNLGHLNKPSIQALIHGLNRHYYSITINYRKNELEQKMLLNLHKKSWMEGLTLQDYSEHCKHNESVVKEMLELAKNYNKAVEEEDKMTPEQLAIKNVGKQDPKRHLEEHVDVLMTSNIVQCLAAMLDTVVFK
The depositor's hits bear a star. Most compounds without a hit are left out; they make up all but 4.5% or so of the library.

What do the screens show for `Cc1nn(C(C)(C)C)c(OC(=O)C2CCCC2)c1S(=O)(=O)c1ccccc1`?
GRIN3A LBD mod: 4; dFosB activator: -3; Rpn11 inh: 2

What do the screens show for `COc1ccccc1C(=O)NC(CCSC)C(=O)NCC(c1cccs1)N1CCOCC1` (stereo unspecified)?
GRIN3A LBD mod: -1; dFosB activator: -9; TPT1 inhibitor: -4; ZTA DNA inh: -7; EBNA-1 inhibitor: 12; Rpn11 inh: 1

What do the screens show for `Cc1ccc(C(=O)CN2C(=O)C(=O)N(Cc3ccccc3)C2=O)cc1`?
GRIN3A LBD mod: 18*; dFosB activator: 8; TPT1 inhibitor: -6; ZTA DNA inh: 3; EBNA-1 inhibitor: 4; Rpn11 inh: 2

How did CC(C)(C)c1ccc(OCc2ccc(C(=O)N/N=C/c3ccc(O)c(O)c3)cc2)cc1 do in these assays?
GRIN3A LBD mod: 24*; dFosB activator: -6; TPT1 inhibitor: 0; ZTA DNA inh: 8; EBNA-1 inhibitor: 7; Rpn11 inh: -6

How did O=C(Nc1ccc2c(c1)OCO2)O[C@@H]1C[C@H]2CCC(=O)N3CC[C@@H](C1)[C@@H]23 do in these assays?
GRIN3A LBD mod: -4; dFosB activator: -1; TPT1 inhibitor: -3; ZTA DNA inh: 4; EBNA-1 inhibitor: 13; Rpn11 inh: -8

Results for CCOc1ccc2nc(N3CCCCCC3)sc2c1 ?
GRIN3A LBD mod: 2; dFosB activator: -7; TPT1 inhibitor: 1; ZTA DNA inh: -4; EBNA-1 inhibitor: -7; Rpn11 inh: -3

How did CN(C)CCCNc1ccc(-c2cc(Nc3cccc(Cl)c3)ncn2)cn1 do in these assays?
GRIN3A LBD mod: -11; dFosB activator: 39*; TPT1 inhibitor: 2; ZTA DNA inh: -2; EBNA-1 inhibitor: -2; Rpn11 inh: 2

Results for O=c1c([N+](=O)[O-])c(O)c2ccccc2n1Cc1ccccc1 ?
GRIN3A LBD mod: 10*; dFosB activator: -5; TPT1 inhibitor: 1; ZTA DNA inh: 24; EBNA-1 inhibitor: 1; Rpn11 inh: -6

What do the screens show for `O=C(Nc1ccc(Cl)cc1)Nc1ccc(N2CCOCC2)cc1`?
GRIN3A LBD mod: 11*; dFosB activator: -3; TPT1 inhibitor: -4; ZTA DNA inh: -17; EBNA-1 inhibitor: -1; Rpn11 inh: 7

What do the screens show for `Cc1cccc2cc(CN(CC3CCCO3)C(=S)NCc3ccco3)c(=O)[nH]c12` (stereo unspecified)?
GRIN3A LBD mod: 13*; dFosB activator: -5; TPT1 inhibitor: 0; ZTA DNA inh: 5; EBNA-1 inhibitor: 1; Rpn11 inh: -6

How did Nc1ccccc1C#Cc1ccc2[nH]ccc2c1 do in these assays?
GRIN3A LBD mod: 19*; dFosB activator: 4; TPT1 inhibitor: 0; ZTA DNA inh: 10; EBNA-1 inhibitor: 14; Rpn11 inh: 7

What do the screens show for `CCCC(=O)Oc1ccc(-c2nccc(C(OC)OC)n2)cc1`?
GRIN3A LBD mod: 2; dFosB activator: -7; TPT1 inhibitor: 0; ZTA DNA inh: 2; EBNA-1 inhibitor: -5; Rpn11 inh: 4

From PubChem
